Screening results: PubChem BioAssay, National Center for Advancing Translational Sciences (NCATS)
Rab9 prom act: activators of Rab9 promoter | actives 2.8% (n = 320,000) | AID 485297 | Potency, µM (doses to about 9.22 µM), inactives show at the top dose activation, negative = inhibition, actives largely listed as activators | Huh7 Rab9 promoter-luciferase reporter, luminescence, 24 h; note: % of control where 0% means no effect; nearly all actives have a fitted effect of over 60% in size
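Measured in stably transfected Huh7 cells bearing a Rab9 promoter–luciferase construct: 24 h compound treatment at 37 °C, followed by luminescence detection.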
NPC1 promoter act: NPC1 promoter activation | Huh7 NPC1 promoter luciferase reporter, 24 h | Potency, µM (series often up to 9.22 µM), for inactives: at the highest dose activation, actives largely listed as activators | actives 2.4% (n = 320,000); note: % of control where 0% means no effect; nearly all actives have a fitted effect of over 60% in size
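Cells: Huh7 expressing luciferase under the NPC1 promoter, 1500/well. Seeded 2 h, compound added, incubated 24 h at 37 °C. Luciferase reagent, 10 min ambient, then luminescence.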
ELG1 genotox: induces genotoxicity in HEK293T cells with luciferase-tagged ELG1 | actives 1.3% (n = 330,000) | Potency, µM (highest dose often 46 µM), for inactives: at the highest dose activity change, positive = activation, usual class: activators | HEK293T ELG1-luciferase reporter, luminescence, 16 h; note: % of control where 0% means no effect; nearly all actives have a fitted effect of over 60% in size
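Reporter readout depends on ELG1 protein level, which increases with genetic stress. After 16 hr compound exposure at 37 °C, luciferase activity was quantified using ONE-Glo.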
SMN2 splice up: increases expression of the SMN2 splice variant; AID 1458; Potency, µM (top dose mostly 46.1 µM), inactives show at the highest dose activity change, positive = activation, most hits filed as activators; actives 2.8% (n = 210,000); HEK293 SMN2-luciferase splicing reporter, luminescence, 30-36 h; note: % of control where 0% means no effect; nearly all actives have a fitted effect of over 55% in size
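qHTS luciferase splicing reporter: luminescence rises when SMN2 exon 7 is included in transfected HEK293 cells. Compound exposure lasted 30-36 h at 37C, with 4.5 mM final sodium butyrate as control, followed by a ONE-Glo read.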
FLuc modulator: inhibits or activates purified firefly luciferase, miR-21 counter-screen. P08659. purified FLuc, Km substrates, luminescence inhibition. Potency, µM (series often up to 57.5 µM), for inactives: at the top dose activity change, negative = inhibition, hits mostly inhibitors. actives 6.9% (n = 360,000);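 note: plate controls were vehicle for no effect and reference inhibitor for full effect; nearly all actives have a fitted effect of over 55% in size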
Target sequence (P08659 whole entry, looked up): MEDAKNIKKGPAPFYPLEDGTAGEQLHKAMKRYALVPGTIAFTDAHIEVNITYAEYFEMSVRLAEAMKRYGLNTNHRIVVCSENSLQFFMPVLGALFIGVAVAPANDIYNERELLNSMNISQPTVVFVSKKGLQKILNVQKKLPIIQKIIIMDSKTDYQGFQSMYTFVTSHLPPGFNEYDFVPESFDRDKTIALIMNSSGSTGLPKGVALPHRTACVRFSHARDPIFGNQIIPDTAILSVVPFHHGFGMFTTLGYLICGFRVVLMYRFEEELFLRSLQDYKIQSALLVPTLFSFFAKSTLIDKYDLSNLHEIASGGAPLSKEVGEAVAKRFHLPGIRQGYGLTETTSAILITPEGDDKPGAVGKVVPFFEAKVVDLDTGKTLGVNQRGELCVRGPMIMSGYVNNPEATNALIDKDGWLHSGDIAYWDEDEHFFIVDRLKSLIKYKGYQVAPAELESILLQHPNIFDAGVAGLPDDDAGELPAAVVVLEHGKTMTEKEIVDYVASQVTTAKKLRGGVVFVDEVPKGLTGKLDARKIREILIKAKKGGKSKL
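Biochemical qHTS of compounds, final roughly 60 µM downward over six points, against 10 nM purified firefly luciferase using Km concentrations of substrates (10 uM D-luciferin, 10 uM ATP) in Tris acetate pH 7.5 buffer; luminescence output.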
* hit, by the source's call; [ ] = remark or other dose. Only some compounds are listed: those with a hit (about 7.5% of all), similar ones and a draw of the others. Calls come from the whole dose curve; as a rule, active = well fitted curve in the direction sought with a large enough effect; inconclusive = small, poorly fitted or top-dose-only effect, or another doubt; inactive = no such curve, though single readings can be large; an effect the other way counts as inactive or inconclusive. Potency is the fitted concentration of half-maximal effect.

Screening C/C(=N\NC(=O)c1csc(C)c1C)c1ccc(Cl)s1 returned Rab9 prom act inconclusive, NPC1 promoter act inconclusive, ELG1 genotox inconclusive, SMN2 splice up -3% and FLuc modulator inconclusive.
O=C(NNC(=O)c1ccccc1OCc1ccccc1)c1ccccc1O was read as Rab9 prom act -20%, NPC1 promoter act -13%, ELG1 genotox 6% and FLuc modulator 19µM*.
Screening Cc1cccc(C)c1NC(=O)c1ccc(N2CCCC2=O)cc1 returned Rab9 prom act 0%, NPC1 promoter act -1%, ELG1 genotox 0% and FLuc modulator 0%.
O=C(COC(=O)c1ccccc1Cc1ccccc1)Nc1ccc(SC(F)F)cc1 was read as Rab9 prom act 2.8µM*, NPC1 promoter act inconclusive, ELG1 genotox inconclusive and FLuc modulator 6µM*.
Screening O=C(OCCc1cc2ccccc2c(=O)o1)c1cccs1 returned Rab9 prom act 1%, NPC1 promoter act 26%, ELG1 genotox -1% and FLuc modulator 4.3µM*.
N#Cc1c(NC(=O)c2cnccn2)sc2c1CCCC2 was read as Rab9 prom act inconclusive, NPC1 promoter act 18%, ELG1 genotox inconclusive, SMN2 splice up 10µM* and FLuc modulator 6µM*.
Cc1cccc(CC(=O)c2c[nH]c3ccccc23)c1 was read as Rab9 prom act 11%, NPC1 promoter act 1%, ELG1 genotox 7% and FLuc modulator -16%.
For O=c1cc(-c2ccccc2)nc2cc(-c3ccco3)[nH]n12 the results were Rab9 prom act inconclusive, NPC1 promoter act 22%, ELG1 genotox 16% and FLuc modulator 3.4µM*.
Screening COc1ccc2c(C)c(C(=O)NCC(C)O)oc2c1OC (stereo unspecified) returned Rab9 prom act -2%, NPC1 promoter act -3%, ELG1 genotox 6%, SMN2 splice up -4% and FLuc modulator -2%.
`Cc1cccc2nc(CSc3nnc4ccccn34)cn12` gave SMN2 splice up inconclusive and FLuc modulator 11µM*.
`Cc1cc(C(=O)COC(=O)c2ccc(Cl)c(S(N)(=O)=O)c2)c(C)n1CC1CCCO1` (stereo unspecified) gave Rab9 prom act 0.71µM*, NPC1 promoter act 0.79µM*, ELG1 genotox inconclusive and FLuc modulator 1.5µM*.
Screening Cc1ccc(-n2ncc3c(NNC(=O)c4ccccc4C)ncnc32)cc1 returned FLuc modulator -12%.
Screening Cc1ccc(Cn2c(Sc3ncccn3)nc3c2c(=O)[nH]c(=O)n3C)cc1 returned Rab9 prom act -2%, NPC1 promoter act 1%, ELG1 genotox -10%, SMN2 splice up 5% and FLuc modulator 4%.
Screening CCN(CC)S(=O)(=O)c1ccc(=O)n(CC(=O)N2Cc3ccccc3CC2C(N)=O)c1 (stereo unspecified) returned Rab9 prom act -2%, NPC1 promoter act -3%, ELG1 genotox 0% and FLuc modulator 3%.
Screening CC(C)c1ccc(/C=N/NC(=O)c2ccccc2Cl)cc1 returned Rab9 prom act 1%, NPC1 promoter act -17%, ELG1 genotox inconclusive and FLuc modulator 24µM*.
Screening Cc1ccc(-c2cc(C(F)(F)F)c(C#N)c(SCC(=O)Nc3ccccc3F)n2)cc1 returned SMN2 splice up 12% and FLuc modulator 3%.
Screening Cc1cccc(C(=O)NCC(=O)OCC(=O)c2cc(C)n(CC3CCCO3)c2C)c1 (stereo unspecified) returned Rab9 prom act 22%, NPC1 promoter act 15%, ELG1 genotox inconclusive, SMN2 splice up 8% and FLuc modulator 21µM*.
O=C(CCc1ccccc1)Nc1ccccc1F was read as Rab9 prom act 2.8µM*, NPC1 promoter act inconclusive, ELG1 genotox inconclusive, SMN2 splice up 16µM* and FLuc modulator 12µM*.
Screening Nc1nonc1-c1noc(COc2ccccc2Cl)n1 returned Rab9 prom act 1.1µM*, NPC1 promoter act 1.4µM*, ELG1 genotox 5.2µM*, SMN2 splice up 11µM* and FLuc modulator 4.8µM*.
Screening COc1ccc(C(=O)Nc2ccnn2C2CCN(Cc3ccccn3)CC2)cc1 returned Rab9 prom act 4%, NPC1 promoter act 6%, ELG1 genotox 4% and FLuc modulator -3%.
Screening CCCc1nn2c(=O)cc(COC(=O)c3ccccc3NC(=O)C3CCCCC3)nc2s1 returned FLuc modulator -6%.
For COc1ccc(CCNC(=O)C(=O)c2cn(CC(=O)N3CCOCC3)c3ccccc23)cc1OC the results were Rab9 prom act 1%, NPC1 promoter act -1%, ELG1 genotox 6% and FLuc modulator 21µM*.
Cc1nonc1C(=O)N/N=C/c1ccccc1 was read as Rab9 prom act -1%, NPC1 promoter act 0%, ELG1 genotox 3% and FLuc modulator 11µM*.
For O=C(CSc1ccc2nc(-c3ccccc3)cn2n1)Nc1ccccc1C(F)(F)F the results were FLuc modulator -11%.
N/C(=N\OC(=O)COc1ccc(Cl)cc1Cl)c1ccccn1 was read as Rab9 prom act 0.71µM*, NPC1 promoter act 0.79µM*, ELG1 genotox 1.2µM* and FLuc modulator 0.76µM*.
For Cc1ccc(NC(=O)C2COc3ccccc3O2)cc1 (stereo unspecified) the results were Rab9 prom act 3.5µM*, NPC1 promoter act 2.8µM*, ELG1 genotox inconclusive and FLuc modulator 24µM*.
`O=C(N/N=C/c1cccnc1)c1ccc2c(c1)OCCO2` gave Rab9 prom act 3.2µM*, NPC1 promoter act inconclusive, ELG1 genotox inconclusive, SMN2 splice up 8.9µM* and FLuc modulator 6µM*.
Screening CC(NC(=O)c1ccc(S(=O)(=O)N(C)C)cc1)c1ccc(-n2ccnc2)cc1 (stereo unspecified) returned Rab9 prom act 2%, NPC1 promoter act -4%, ELG1 genotox -3% and FLuc modulator 0%.
`Cc1cccnc1NC(=O)c1ccc(S(=O)(=O)N2CCCCCC2)cc1` gave Rab9 prom act 5%, NPC1 promoter act 2%, ELG1 genotox -1% and FLuc modulator 0%.
CCCOc1ccc(-c2nn(-c3ccccc3)cc2/C=C2\SC(N)=NC2=O)cc1C was read as Rab9 prom act 2%, NPC1 promoter act -2%, ELG1 genotox -4%, SMN2 splice up 20% and FLuc modulator 3%.
`S=c1[nH]c(-c2ccccc2)cn1/N=C/c1cccs1` gave Rab9 prom act inconclusive, NPC1 promoter act 1.4µM*, ELG1 genotox -1% and FLuc modulator -15%.
O=C(CN1C(=O)CSc2ccc(S(=O)(=O)N3CCCCC3)cc21)NCc1ccccc1Cl was read as Rab9 prom act 2%, NPC1 promoter act 1%, ELG1 genotox -1% and FLuc modulator 2%.
